D2 PAM-1 = D2 dopamine receptor (human) potentiation; potentiation, % at 10 µM; 340,000 tested, 0.34% active; HEK293 T-REx D2, calcium flux, EC20 dopamine potentiation; AID 485347;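 active = potentiation over 3 SD above the plate norm, cut at about 30% in these data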
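Tetracycline-induced HEK293 T-REx cells force-coupled to calcium signalling expressed D2; compounds were pin-added after a 10 s baseline, read kinetically 180 s, then an EC20 dopamine challenge followed with a further 180 s calcium read.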
D2 antag = antagonists of human D2 dopamine receptor. inhibition, % at 10 µM. AID 485344. 340,000 tested, 2% active. HEK293 TREx D2 cells, calcium flux, dopamine EC80. P14416; in the data active = inhibition above about 30%; inactive = below that, where a call was filed
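Tetracycline-induced HEK293 T-REx cells expressing D2 force-coupled to calcium signalling were dye-loaded, exposed to compound for 180 s, then challenged with an EC80 of dopamine; calcium flux was followed kinetically for a further 180 s.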
D2 ag-1 = human D2 receptor agonism in beta-arrestin assay; 360,000 tested, 0.084% active; DiscoveRx PathHunter D2 beta-arrestin, luminescence, 90 min; 100% = 57 uM dopamine signal; P14416; activation, % (concentration not given with the values); in the data active = activation above about 40%; inconclusive = between about 15% and that limit
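Agonist mode: compounds alone added to overnight-plated D2 PathHunter cells for 90 min at 37 C, with 57 uM final dopamine (EC100) defining full response. Beta-arrestin recruitment detected by chemiluminescent reagent, read after 1 h at ambient temperature.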
D2 PAM-2 = potentiates the human D2 dopamine receptor allosterically | P14416 | DiscoveRx D2 beta-arrestin cells, luminescence, 90 min; 100% = 57 uM dopamine signal | potentiation, % (no concentration beside the values) | 360,000 tested, 0.23% active; in the data active = potentiation above about 50%; inconclusive = mostly about 30% to 49%
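PathHunter beta-arrestin assay in DiscoveRx D2 cells. Compounds were added with an EC20 of dopamine (50 nM final) for 90 min at 37 deg C. Luminescence was read 1 h after detection reagent, with 57 uM dopamine as the EC100 control.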
D2 ag-2 = agonists of human D2 dopamine receptor | activation, % at 2 µM | HEK293 T-REx D2 cells, calcium flux agonist mode | 340,000 tested, 0.53% active | AID 485358;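 active = activation over 3 SD above normal in the single-dose calcium agonist read, cut at about 30% in these data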
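Calcium-flux readout, 1 cycle/sec over 180 s following compound pin transfer, in inducible HEK293 Trex D2 cells (force-coupled); dopamine controls included. Positive calcium responses during this window marked compounds as potential agonists.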
D3 arrestin ag = confirmation of human D3 dopamine receptor agonists, beta-arrestin; shares compounds with D2 ag-2; AID 720506; 2,300 tested, 4% active; Potency, µM (highest dose often 76.9 µM), most hits filed as activators; DiscoveRx D3 beta-arrestin cells, luminescence, 90 min; note: nearly all actives have a fitted effect of over 70% in size
Target sequence (P35462 whole entry, looked up): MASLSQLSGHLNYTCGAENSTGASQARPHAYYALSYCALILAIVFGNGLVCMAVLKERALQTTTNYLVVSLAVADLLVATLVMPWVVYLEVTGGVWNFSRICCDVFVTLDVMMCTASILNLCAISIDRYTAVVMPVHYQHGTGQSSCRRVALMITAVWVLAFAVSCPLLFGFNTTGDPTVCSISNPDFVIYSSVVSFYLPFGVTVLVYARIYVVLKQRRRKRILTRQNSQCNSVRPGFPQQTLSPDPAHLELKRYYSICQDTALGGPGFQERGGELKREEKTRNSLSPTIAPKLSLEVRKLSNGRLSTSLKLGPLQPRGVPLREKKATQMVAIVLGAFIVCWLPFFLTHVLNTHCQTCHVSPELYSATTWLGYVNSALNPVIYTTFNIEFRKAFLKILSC
D2 ag-3 = D2 receptor agonism, beta-arrestin counterscreen | 2,300 tested, 5.9% active | DiscoveRx PathHunter D2 beta-arrestin, luminescence, 90 min; response scale: percent relative to full dopamine signal | AID 720507 | shares compounds with D2 ag-2 | Potency, µM (series often up to 76.9 µM), actives largely listed as activators; note: nearly all actives have a fitted effect of over 70% in size
Of the large screens only hits and unclear results are named; the others gave an inactive call (follow-up assays come after a bar, where shown). This is a sample that favours compounds with a hit; in the whole collection about 2.4% have one here. Unless noted, calls come from the whole dose curve; as a rule, active = well fitted activation curve with a large enough effect; inconclusive = small, poorly fitted or top-dose-only effect; inactive = flat fitted curve, though single readings scatter.

CCN(CC)c1ccc(/C=C2\C(=O)NC(=S)N(C)C2=O)o1	D2 ag-2 33 | D3 arrestin ag inactive | D2 ag-3 inactive
CCN(C(=O)CN1CC=C(c2ccccc2)CC1)c1c(N)n(Cc2ccccc2)c(=O)[nH]c1=O	none | D3 arrestin ag inactive | D2 ag-3 inactive
Cc1ccc2c(c1)C(Cc1nc3ccccc3c(=O)n1-c1ccc(Br)cc1)C(=O)N2 (centres undefined)	none (no result: D2 antag, D2 ag-1, D2 PAM-2, D2 ag-2)
CC(C)C[C@H]1C(=O)N2CCC[C@H]2[C@]2(O)O[C@](NC(=O)[C@@H]3C=C4c5cccc6[nH]c(Br)c(c56)CC4N(C)C3)(C(C)C)C(=O)N12 (some centres undefined)	D2 antag 94, D2 ag-1 55, D2 PAM-2 inconclusive, D2 ag-2 80 | D3 arrestin ag inconclusive | D2 ag-3 0.28µM
CCn1ccnc1CN1CCCC(C(=O)c2ccc(SC)cc2)C1 (centres undefined)	none
Nc1c(C(=O)Nc2ccc(Cl)c(C(F)(F)F)c2)sc2nc3c(cc12)N1CCC3CC1	none (no result: D2 antag, D2 ag-1, D2 PAM-2)
O=[N+]([O-])c1cccc(CCl)c1	none
COc1ccc(NC(=O)CCc2nc(C3=CCN(Cc4cccc(Cl)c4)CC3)no2)cc1OC	none (no result: D2 antag, D2 ag-1, D2 PAM-2)
COC(=O)C1=C(c2ccc(F)cc2OCc2ccccc2)C[C@@H]2CC[C@H]1N2C(=O)NCc1ccccc1Cl	none | D3 arrestin ag inactive | D2 ag-3 inactive
CCNCC(O)c1cccc(O)c1 (centres undefined)	D2 antag 32, D2 ag-2 36 | D3 arrestin ag inconclusive | D2 ag-3 inconclusive
COc1ccc(NC(=O)CN2CC=C(c3ccccc3)CC2)cc1S(=O)(=O)N1CCOCC1	D2 ag-2 54 | D3 arrestin ag inconclusive | D2 ag-3 inactive
CCn1c(CN2CCN(C)CC2)nc2ccccc21	none (no result: D2 PAM-1, D2 antag, D2 ag-1, D2 PAM-2)
CCOc1ccc2nc(NC(=O)c3cccn(Cc4ccccc4Cl)c3=O)sc2c1	none (no result: D2 antag, D2 ag-1, D2 PAM-2)
O=[N+]([O-])c1ccc(CN2CC=C(c3ccccc3)CC2)cc1	D2 antag 89, D2 ag-2 78 | D3 arrestin ag inactive | D2 ag-3 inactive
COc1ccc(-c2nc(CN3C(=O)CN=C(c4ccccc4)c4cc(Cl)ccc43)c(C)o2)cc1	none (no result: D2 PAM-1, D2 antag, D2 ag-1, D2 PAM-2)
CCOc1ccc(N2C(=O)NC(=O)/C(=C\c3ccc(N4CCOCC4)cc3C)C2=O)cc1	D2 ag-2 55 | D3 arrestin ag inactive | D2 ag-3 inactive
CC(C)C[C@H]1C(=O)N2CCCC2[C@]2(O)O[C@](NC(=O)[C@@H]3C=C4c5cccc6[nH]cc(c56)CC4N(C)C3)(C(C)C)C(=O)N12 (some centres undefined)	D2 antag 78, D2 ag-1 122, D2 PAM-2 54, D2 ag-2 73 | D3 arrestin ag inconclusive | D2 ag-3 0.28µM
O=c1cc(CN2CC=C(c3ccccc3)CC2)c2c(ccc3ccccc32)o1	none
COC(=O)c1ccccc1NC(=O)c1cccn(Cc2cccc(Cl)c2)c1=O	none (no result: D2 antag, D2 ag-1, D2 PAM-2)
CC1=C[C@@H]2c3cccc4[nH]cc(c34)C[C@H]2N(C)C1	D2 ag-1 77, D2 PAM-2 92 (no result: D2 antag, D2 ag-2) | D3 arrestin ag 0.089µM | D2 ag-3 2.8µM
COc1ccc(OCC(=O)N2CCN(Cc3ccc4c(c3)OCO4)CC2)cc1	none
O=[N+]([O-])c1cccc(O)c1	D2 antag 36 | D3 arrestin ag inactive | D2 ag-3 inactive
NNCc1cccc(O)c1	none
CCOc1ccc(CN(CCc2ccc3c(c2)OCO3)Cc2ccc(CC)cc2)cc1	none (no result: D2 antag, D2 ag-1, D2 PAM-2)
CCOC(=O)C(O)(c1ccc(NC(=S)NC(=O)c2ccc(Cl)cc2Cl)c(C)c1)C(F)(F)F (centres undefined)	none | D3 arrestin ag inactive | D2 ag-3 inactive
COc1ccc2[nH]cc(CCNCc3cccnc3)c2c1	none
Cc1oc(-c2ccc(Cl)cc2)nc1CN1C(=O)CN=C(c2ccccc2)c2cc(Cl)ccc21	none (no result: D2 antag, D2 ag-1, D2 PAM-2)
O=C(Nc1ccccc1)Oc1ccccc1	none
CC(CCc1ccccc1)NCCC#N (centres undefined)	D2 ag-2 77 | D3 arrestin ag inconclusive | D2 ag-3 inactive
COC(=O)C1=C(c2ccccc2OCc2ccccc2)C[C@@H]2CC[C@H]1N2C(=O)NCc1ccc(OC)c(OC)c1	none | D3 arrestin ag inactive | D2 ag-3 inactive
C[C@H]1CC[C@@]2(C)[C@@H](CC[C@@H]3[C@@H]2CC[C@]2(C)[C@@H](O)CC[C@@H]32)C1	D2 antag 69 | D3 arrestin ag inactive | D2 ag-3 inactive
NC(=O)c1ccc(OCCC(O)N2CC=C(c3ccc(F)cc3)CC2)cc1 (centres undefined)	D2 antag 65, D2 ag-2 35 | D3 arrestin ag inconclusive | D2 ag-3 inconclusive
CCCC1=C(C(=O)OCC)C2(C(=O)Nc3ccc(C)cc32)C(C#N)=C(N)O1 (centres undefined)	D2 PAM-2 inconclusive
Cc1ccc(Cn2cccc(C(=O)Nc3cc([N+](=O)[O-])ccc3C)c2=O)cc1	none (no result: D2 antag, D2 ag-1, D2 PAM-2)
CCCN1CC[C@@H]2c3cc(O)ccc3CC[C@@H]21	D2 antag 73, D2 ag-2 66 | D3 arrestin ag inconclusive | D2 ag-3 inconclusive
CCOC(=O)c1ccc(N2C(=O)CC(N3CC=C(c4ccc(F)cc4)CC3)C2=O)cc1 (centres undefined)	none
CC(C)[C@@]1(NC(=O)[C@@H]2C[C@@H]3c4cccc5[nH]cc(c45)C[C@H]3N(C)C2)O[C@@]2(O)[C@@H]3CCCN3C(=O)[C@H](Cc3ccccc3)N2C1=O	D2 antag 101, D2 ag-2 91 | D3 arrestin ag inactive | D2 ag-3 inconclusive

High-throughput results (PubChem BioAssay)
